DT40 TDP1 CPT = qHTS for Inhibitors of human tyrosyl-DNA phosphodiesterase 1 (TDP1): qHTS in cells in presence of CPT | chicken DT40 Tdp1-/-;hTDP1 cells + 20 nM CPT, ATP luminescence, 48 h | Potency, µM (top dose mostly 46.2 µM), for the others: at the highest dose activity change, negative = growth inhibition, most hits filed as inhibitors | 12% of 420,000 active | AID 686979, 2013; also: potency is read from the fitted curve at half-maximal effect; nearly all actives have a fitted effect of over 55% in size
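Chicken DT40 Tdp1-/- cells stably complemented with human TDP1 were seeded at 400 cells/well in medium containing 20 nM camptothecin, exposed to pin-transferred compounds, and grown at 37 °C for at least 48 hr. Viability was read as ATP luminescence.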
HT1080NT lethal = qHTS for induction of synthetic lethality in tumor cells producing 2HG: qHTS for the HT-1080-NT fibrosarcoma cell line. HT-1080-NT fibrosarcoma viability, CellTiter-Glo ATP luminescence, 48 h. Potency, µM (titrated, usually from 46.1 µM), for inactives: at the top dose activity, negative = less viability, most hits filed as cytotoxic. 1.6% of 360,000 active;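 also: NT is the 2HG producing partner of a matched IDH1 knockdown line; potency is read from the fitted curve at half-maximal effect; 0% = DMSO-treated cells and -100% = media-only wells without cells; nearly all actives have a fitted effect of over 55% in size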
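A 48-hour cytotoxicity screen used HT-1080-NT cells plated 2 hours before compound delivery. ATP-based CellTiter-Glo luminescence measured viability, normalized to DMSO and no-cell controls.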
ALOX12 inh = Primary qHTS assay for inhibitors of human arachidonate 12S-lipoxygenase (ALOX12): Round 2; AID 1671190, 2021; Potency, µM (highest dose often 108 µM), for inactives: at the top dose activity change, negative = inhibition, actives largely listed as inhibitors; 1.1% of 580,000 active; purified 12hLO, xylenol orange hydroperoxide absorbance; also: potency is read from the fitted curve at half-maximal effect
Target sequence (P18054 whole entry, looked up): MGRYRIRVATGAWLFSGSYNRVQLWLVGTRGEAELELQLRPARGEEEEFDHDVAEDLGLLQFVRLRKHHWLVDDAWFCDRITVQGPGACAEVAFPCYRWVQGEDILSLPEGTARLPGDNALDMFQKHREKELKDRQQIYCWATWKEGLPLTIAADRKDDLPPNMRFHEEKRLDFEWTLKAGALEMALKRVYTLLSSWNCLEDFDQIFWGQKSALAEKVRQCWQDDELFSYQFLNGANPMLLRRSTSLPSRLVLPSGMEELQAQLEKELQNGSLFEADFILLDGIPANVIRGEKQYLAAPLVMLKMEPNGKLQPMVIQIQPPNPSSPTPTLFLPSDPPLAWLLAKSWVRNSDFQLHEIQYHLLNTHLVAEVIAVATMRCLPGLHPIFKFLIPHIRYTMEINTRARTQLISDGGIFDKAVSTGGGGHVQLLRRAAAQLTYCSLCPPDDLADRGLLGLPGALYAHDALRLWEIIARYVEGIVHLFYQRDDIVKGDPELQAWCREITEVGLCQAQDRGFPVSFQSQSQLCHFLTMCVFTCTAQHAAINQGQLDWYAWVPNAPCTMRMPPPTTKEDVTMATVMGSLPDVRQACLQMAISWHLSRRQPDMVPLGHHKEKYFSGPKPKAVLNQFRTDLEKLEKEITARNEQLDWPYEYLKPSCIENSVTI
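Purified human 12hLO at 150 nM in 25 mM Hepes, 0.01% Triton X-100, pH 7.0, preincubated 15 min at room temperature with compound. Reaction started with 40 uM arachidonic acid, 30 min at room temperature. Hydroperoxide measured by Fe-xylenol orange, 573/405 nm absorbance ratio.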
HT1080 IDH1KD tx = qHTS for induction of synthetic lethality in tumor cells producing 2HG: qHTS for the HT-1080-IDH1KD cell line; Potency, µM (highest dose often 46.1 µM), inactives show at the top dose activity, negative = toxicity, hits mostly cytotoxic; 2% of 360,000 active; AID 686971, 2013; HT-1080 IDH1 knockdown viability, ATP luminescence, 48 h;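 also: potency is read from the fitted curve at half-maximal effect; 0% = DMSO wells and -100% = cell-free medium wells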
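After a 2 h attachment period, IDH1KD HT-1080 cells took pin-transferred compound for 48 h at 37 °C; ATP-based luminescence after 10 min room-temperature reagent incubation reported viability.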
IL1B secr inh = qHTS for Inhibitors of Inflammasome Signaling: IL-1-beta AlphaLISA Primary Screen; AID 743279, 2014; activity change, % at 57.5 µM; THP-1 LPS/ATP IL-1B secretion, AlphaLISA, 16 h; hits give low values; 4.7% of 360,000 active; in the data active = activity change below about -50%; inconclusive = mostly about -30% to -49%
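Secreted IL-1B measured by AlphaLISA bead assay after 16 h compound exposure of THP-1 cells; compounds (final up to 57.5 uM) added 1 h before LPS (250 ng/mL) and ATP (1.25 mM) stimulation; lower signal means less secretion.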
DT40 TDP1 no CPT = qHTS for Inhibitors of human tyrosyl-DNA phosphodiesterase 1 (TDP1): qHTS in cells in absence of CPT; DT40 Tdp1-/- hTDP1 cells, no CPT, ATP luminescence, 48 h; 15% of 420,000 active; Potency, µM (titrated, usually from 46.2 µM), for the others: at the top dose activity change, negative = growth inhibition, hits mostly inhibitors; also: potency is read from the fitted curve at half-maximal effect; nearly all actives have a fitted effect of over 55% in size
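Luminescent ATP content (CellTiter-Glo) served as the growth readout. Knockout chicken DT40 cells expressing human TDP1 were exposed to compounds without camptothecin for a minimum 48 hr at 37 °C.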
* marks the source's active call; other numbers are inactive results; ? = inconclusive; . = not tested or not shown; [ ] = remark or other dose. The entries come from a sample that favours hits as a whole. Unless noted, calls follow the shape of the dose curve; as a rule, active = well fitted curve in the direction sought with a large enough effect; inconclusive = small, poorly fitted or top-dose-only effect, or another doubt; inactive = no such curve, though single readings can be large; an effect the other way counts as inactive or inconclusive. Unless noted, % is scaled to controls: 0 for no effect and ±100 for the full control effect.

SMILES | DT40 TDP1 CPT | HT1080NT lethal | ALOX12 inh | HT1080 IDH1KD tx | IL1B secr inh | DT40 TDP1 no CPT
COc1ccc(N2CCN(C(=O)NC3CC(=O)N(c4ccc(OC)cc4)C3)CC2)cc1 (configuration not stated) | ? | -10.5% | -16.7% | -10.4% | 0.2 | -16.2%
Cc1ccc2[nH]c(C)c([N+](=O)[O-])c2c1 | . | . | 0.7% | . | . | .
O=C(CN(c1cc(C(F)(F)F)ccc1Cl)S(=O)(=O)c1ccccc1)NCCc1ccccc1 | ? | . | ? | . | . | 20.6µM*
CCC(C)NCCOCCOc1ccc(C)cc1Br (configuration not stated) | -25.1% | ? | ? | ? | -27.2 | ?
C=Cn1cc[n+](CC(=O)c2cccs2)c1 | 10.4% | -0.6% | -0.2% | -9.7% | 5.2 | -13.5%
COc1ccc(NS(=O)(=O)c2ccc(C(=O)N3CCN(c4ccc(F)cc4)CC3)cc2)cc1 | 10.3µM* | -15.2% | 175.2% | -15.8% | -24.9 | 4.61µM*
Cc1cc(C)c(NC(=O)Cn2c(=O)n(Cc3ccc(C(=O)NCc4ccc5c(c4)OCO5)cc3)c(=O)c3ccccc32)c(C)c1 | 6.51µM* | . | ? | . | . | 7.31µM*
Cc1ccc(C)c(C(=O)CSc2nnc(COc3ccc(Cl)cc3)n2C)c1 | . | . | -18.9% | . | . | .
COc1ccc(C(=O)NCC(=O)N2CCC(Cc3ccccc3)CC2)cc1OC | ? | 1.5% | 24.8% | 4.4% | -10.6 | ?
COc1cc(/C=C2\C=Cc3ccccc32)cc(OC)c1OC | ? | . | . | . | . | 15.8µM*
O=C(O)CC(Cc1ccc(Cl)cc1)C(=O)O (configuration not stated) | . | . | -21.4% | . | . | .
O=C(CCC1CCN(C(=O)c2ccccc2)CC1)NCc1cccc(C(F)(F)F)c1 | . | . | 8.2% | . | . | .
Clc1ccccc1Nc1ncnc2c1nc1n2CCCCC1 | 8.2µM* | . | -13.7% | . | . | ?
COc1ccc(C(C)NC(=S)NCc2ccc(F)cc2)cc1 (configuration not stated) | 18.4µM* | -16.8% | ? | -10.4% | 22.2 | ?
CC1(C(=O)NCc2ccc(F)cc2)Oc2ccccc2NC1=O (configuration not stated) | 5.4% | -4.9% | -14.4% | -11.0% | -2.7 | -8.2%
CC1CCCC(N2CCN(Cc3ccc(Cl)cc3)CC2)C1 (configuration not stated) | . | . | 0.794µM* | . | . | .
FC(F)(F)c1cc(CCN2C(=S)NC[C@@H]2CC2CCCCC2)cc(C(F)(F)F)c1 | ? | -0.5% | ? | 6.8% | ? | ?
CCOC(=O)c1cc(CC)sc1NC(=O)CN1C(=O)C(=O)N(CC(C)C)C1=O | 1.1% | 6.6% | 10.1% | 15.3% | 2.5 | -26.1%
CCCOc1ccc(CNC(=S)NCc2ccc(OC(C)C)cc2)cc1 | ? | -2.2% | -4.7% | 0.6% | 14.2 | 18.4µM*
OC(CSc1ccccc1)CN1CCN(c2cccc(Cl)c2)CC1 (configuration not stated) | ? | -18.1% | ? | 2.3% | -17.1 | 20.6µM*
COc1ccc(-c2nnc(NC(=O)c3cccs3)s2)c(OC)c1 | 16.4µM* | 7.9% | 3.3% | 17.2% | 0.0 | 29.1µM*
Cc1csc(-c2cnn(-c3ccccc3)c2NC(=O)c2ccc(C(F)(F)F)cc2)n1 | ? | -1.9% | -12.5% | -19.4% | -20.3 | 23.1µM*

Screens from PubChem.
